The campaign covered roughly 52,000 compounds. About 4,300 (8.3%) were called active. For the sample, actives were picked, then their nearest neighbours and some compounds at random. Values without a mark were called inactive. No stated cut-off is given here; in the data, active means survival mostly below about 52% (no sharp cut-off); inactive means mostly above about 56%.
The compounds below were run on DeltatarO mutant (assay: S. aureus survival, RN4220 and DeltatarO strains – OD600, teichoic acid synthesis inhibitors, primary screen (AID 463173)). Conditions: S. aureus RN4220 wild type/DeltatarO growth, OD600, 18 h, hits give low values, screened at 18.75 µg/mL (by protocol).

SMILES | survival
CCOc1ccccc1NC(=O)CCc1c(C)nn(-c2ccc(N3CCOCC3)nn2)c1C | 80%
COc1cccc(-c2ccc(-c3noc(-c4ccccc4Br)n3)c(OC)n2)c1 | 37%
Cc1ccc(CNC(=O)C2CCCN(Cc3nc(-c4cccc(C)c4)oc3C)C2)cc1 (stereo not drawn) | 41%
Cc1cc(O)c(C(c2ccccc2)N2CCN(c3ccc(F)cc3)CC2)c(=O)n1Cc1ccco1 (stereo not drawn) | 67%
COc1ccc(NC(=O)c2ccco2)cc1NC(=O)c1cccc(C)c1OC | 37% (active)
Cc1cccc(-c2noc(-c3ccc(N4CCCC4)c([N+](=O)[O-])c3)n2)c1 | 82%
O=C(Oc1cccc2cccnc12)c1ccccc1 | 2% (active)
CCOC(=O)c1c(C)[nH]c(C)c1S(=O)(=O)NCC(=O)Nc1ccc(CC)cc1 | 96%
Cc1ccc(NC(=O)C2CCN(S(=O)(=O)c3cccs3)CC2)cc1 | 40% (active)
COC(=O)c1cc2oc(C)cc2n1Cc1cc(C)ccc1C | -9% (active)
O=C(C1CCCN(S(=O)(=O)c2cccc3nsnc23)C1)N1CCN(c2ccccc2)CC1 (stereo not drawn) | 79%
Cc1ccc(-n2c(=O)c3c(c4cc(C)ccc4n3C)n(CC(=O)N3CCCC3)c2=O)cc1 | 71%
c1ccc2c(c1)[nH]c1nc(NN=C3CCC(=NNc4nnc5c(n4)[nH]c4ccccc45)CC3)nnc12 | 93%
Cc1ccc2oc(-c3ccc(Cl)cc3)c(O)c(=O)c2c1 | 72%
CCOc1ccccc1C(=O)N(C)c1ccccc1 | 92%
CCOC(=O)COc1ccc(/C=C(\C#N)c2nc3ccc(C)cc3[nH]2)cc1OC | 43% (active)
Cc1nc(-c2ccccc2)sc1-c1ccc(SCC(=O)Nc2cccc(C(F)(F)F)c2)nn1 | 41%
Cc1cccc(-n2c(CCN3C(=O)c4ccccc4C3=O)nc3ccccc3c2=O)n1 | 87%
CC1=C(C(=O)NCc2ccc(Cl)cc2)C2(CCC(C)CC2)OC1=O (stereo not drawn) | 86%
COc1ccc(Cn2ccn(Cc3cccc(OC)c3)c(=O)c2=O)cc1 | 46% (active)

SMILES | survival
O=C(Nc1sc2c(c1C(=O)NCC1CCCO1)CCCC2)c1cc(=O)c2ccccc2o1 (stereo not drawn) | 50%
CN1C(=O)Cc2cc(S(=O)(=O)NCCc3ccccc3)ccc21 | 123%
CCOC(=O)c1cc2oc(C)cc2n1CC(=O)N(C)C1CCCCC1 | 92%
COc1ccc(NC(=O)c2ccco2)cc1NC(=O)COc1ccc(C)c(C)c1 | 49%
COc1ccc(N2CCN(CCCNC(=O)c3c(C)nn(-c4ccc(F)cc4)c3-n3cccc3)CC2)cc1 | 71%
O=C(Nc1ccccc1)C1CCN(C(=O)c2cccs2)CC1 | 67% (active)
COc1cccc(C2CC(=O)Nc3c2c(=O)n(C)c2ncnn32)c1OC (stereo not drawn) | 166%
COC(=O)c1cc(S(=O)(=O)NCC2CCN(Cc3ccc(F)cc3)CC2)cn1C | 109%
COc1cc(Cl)c(C)cc1NC(=O)c1cn(CC(C)C)c(=O)c2cc(OC)c(OC)cc12 | 42% (active)
COc1ccc(CSC(=N)N)cc1Cl | 97%
O=C(NCc1ccccc1)C(=O)Nc1ccc2nc3n(c(=O)c2c1)CCCCC3 | 88%
Cc1csc(N(C)C(=O)CSc2nnc(COc3cccc4ccccc34)o2)n1 | 56%
CCOC(=O)c1ccccc1NC(=O)CSc1ncc2c(n1)-c1ccccc1N(CC)S2(=O)=O | 83%
Cc1cccc(NC(=O)N2CCC(CN3CCc4ccccc4C3)CC2)c1C | -2% (active)
CCn1c(SCC(N)=O)nc2ccccc21 | 79%
CCOc1ccc(-n2c(SCC(=O)Nc3cc(C)ccc3C)nc3c([nH]c4ccccc43)c2=O)cc1 | 75%
CCc1ccccc1NC(=O)Cn1c(=O)ccc2cc(S(=O)(=O)N3CCC(C)CC3)ccc21 | 92%
COc1nc(Nc2ccc(C)cc2)nc(NC2CCCC2)n1 | 81%
COC(=O)c1sc2nc3ccccc3cc2c1N | 93%
O=C(c1cccnc1)N1CCN(CCN2C(=O)C3C4C=CC(C4)C3C2=O)CC1 (stereo not drawn) | 89%

SMILES | survival
CCN(C(=O)c1cc2cc3ccc(OC)cc3nc2o1)c1cccc(C)c1 | 6% (active)
Cc1ccccc1Cn1nnc2c(=O)[nH]c(C3CCCN(C(=O)c4ccc(C(C)(C)C)cc4)C3)nc21 (stereo not drawn) | 7% (active)
CC(=O)c1ccc(NC(=O)CSc2ccc(-c3cccs3)nn2)cc1 | 126%
O=C(CSc1ccc(-c2ccccn2)nn1)Nc1ccc(F)cc1F | 38%
COc1ccc(Cc2nc3ccccc3n2Cc2ccccc2C)cc1 | -3% (active)
Cc1ccc(NC(=O)c2c(C)nn(-c3ccccc3)c2-n2cccc2)c(Cl)c1 | 79%
Cn1c(C(=O)Nc2cccc(C(F)(F)F)c2)cc2c(=O)n3ccccc3nc21 | 98%
Cc1ccc(-c2cc3ncc4c(n3n2)-c2cc(F)ccc2OC4)cc1 | 108%
COc1ccc(Nc2nc3ccc(Cl)cc3n3nnnc23)cc1OC | 102%
CN1CCN(c2ncc3c(n2)CCN(Cc2ccccc2Cl)C3)CC1 | 79%
O=C(Cn1c(=O)nc(-c2ccccc2)c2ccccc21)Nc1ccc(Cl)cc1F | 73%
Cc1ccccc1OC(=O)c1cc(-c2ccc3c(c2)OCCO3)on1 | -1% (active)
CCC(=O)Oc1cc(C(C)(C)C)cc2cc(-c3nc(-c4ccc(OC)cc4OC)no3)c(=O)oc12 | 89%
CCc1cccc(NC(=O)C2CCCN(c3ncccn3)C2)c1 (stereo not drawn) | 80%
Cc1nc2c(C(=O)NCc3ccccc3)cnn2c(C)c1Cc1ccc(F)cc1 | 83%
Cn1c2ccccc2c2nnc(SCC(N)=O)nc21 | 76%
CCOc1ccc(C(=O)NCC(c2cccs2)S(=O)(=O)c2ccccc2)cc1 (stereo not drawn) | 97%
COc1cccc2c1cc1c(=O)n(CC(=O)N3CCN(c4cc(Cl)ccc4C)CC3)nc(C)n12 | 74%

— PubChem BioAssay AID463173 (ICCB-Longwood Screening Facility, Harvard Medical School, 2010)
